Cruzain noTriton: qHTS Assay for Promiscuous and Specific Inhibitors of Cruzain (without detergent) | Potency, µM, for the others: max response, negative = inhibition, hits mostly inhibitors | Cruzipain (Trypanosoma cruzi), P25779 | purified cruzain, Z-FR-AMC fluorescence, no detergent | 200,000 compounds, 2.3% hits;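 note: plate controls were enzyme without inhibitor for no effect and buffer without enzyme for full effect; nearly all actives have a fitted effect of over 40% in size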
Target sequence (P25779 123-467 limits assumed): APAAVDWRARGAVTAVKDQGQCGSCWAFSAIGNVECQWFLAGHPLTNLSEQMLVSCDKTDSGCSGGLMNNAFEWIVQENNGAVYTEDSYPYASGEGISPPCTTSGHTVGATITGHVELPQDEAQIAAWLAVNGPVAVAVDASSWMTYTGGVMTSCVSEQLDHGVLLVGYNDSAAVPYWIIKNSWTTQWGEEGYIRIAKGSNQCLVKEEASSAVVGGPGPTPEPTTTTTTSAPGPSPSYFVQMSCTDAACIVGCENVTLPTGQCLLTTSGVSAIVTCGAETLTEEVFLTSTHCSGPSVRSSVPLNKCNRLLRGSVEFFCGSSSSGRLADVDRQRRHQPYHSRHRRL
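Detergent-free condition (0.00005% Triton X-100) in acetate buffer pH 5.5 with DTT. 1.5 nM enzyme and compound were pre-mixed 15 min, then 2 uM Z-FR-AMC substrate added; reaction progress from fluorescence change between first and third reads (60 s).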
Giardia FBPA inh: qHTS Assay for Inhibitors of Fructose-1,6-bisphosphate Aldolase from Giardia Lamblia. 290,000 compounds, 0.71% hits. AID 2451, 2010. A8B2U2. purified Giardia FBPA. Potency, µM (highest dose often 59.6 µM), inactives show at the highest dose activity, negative = inhibition, most hits filed as inhibitors; note: nearly all actives have a fitted effect of over 55% in size
Target sequence (A8B2U2 whole entry, looked up): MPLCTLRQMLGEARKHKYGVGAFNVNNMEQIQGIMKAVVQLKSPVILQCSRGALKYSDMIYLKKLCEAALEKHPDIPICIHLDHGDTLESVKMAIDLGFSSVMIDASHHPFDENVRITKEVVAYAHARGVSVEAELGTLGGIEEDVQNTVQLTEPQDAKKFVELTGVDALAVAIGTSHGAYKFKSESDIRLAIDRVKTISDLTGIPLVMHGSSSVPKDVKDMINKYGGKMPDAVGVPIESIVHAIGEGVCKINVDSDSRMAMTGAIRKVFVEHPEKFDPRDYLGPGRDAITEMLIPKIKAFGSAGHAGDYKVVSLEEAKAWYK
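40 nM FBPA preincubated 10 min at RT with compound (up to 57.5 uM final), then substrate plus GAPDH/TPI/NAD/arsenate coupling and diaphorase/resazurin added. Fluorescence read after 20 min at RT, 525/598 nm.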
Cruzain inh Det: qHTS Assay for Promiscuous and Specific Inhibitors of Cruzain (with detergent) | Cruzipain (Trypanosoma cruzi), P25779 | 200,000 compounds, 0.43% hits | AID 1478, 2009 | Potency, µM, for inactives: max response, negative = inhibition, most hits filed as inhibitors | purified cruzain, Z-FR-AMC fluorescence, 0.01% Triton;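 note: plate controls were neutral wells for no effect and buffer without enzyme for full effect; nearly all actives have a fitted effect of over 40% in size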
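Cruzain (1.5 nM) preincubated 15 min at RT with compound in 100 mM sodium acetate pH 5.5, 5 mM DTT, 0.01% Triton X-100. Reaction started with 2 uM Z-FR-AMC; AMC fluorescence (ex 360/em 450 nm) change over 60 s gave rate.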
Numbers without * were called inactive; ? = inconclusive; . = no result shown; ! = not confirmed by another sample; [ ] = dose if it differs, or a comment. This excerpt belongs to a sample that is enriched for hits. Calls come from the whole dose curve; as a rule, active = well fitted curve in the direction sought with a large enough effect; inconclusive = small, poorly fitted or top-dose-only effect, or another doubt; inactive = no such curve, though single readings can be large; an effect the other way counts as inactive or inconclusive. Unless noted, % is set by controls: 0 for no effect and ±100 for the full control effect; potency is the fitted concentration of half-maximal effect.

SMILES	Cruzain noTriton	Giardia FBPA inh	Cruzain inh Det
c1ccc(-c2ccc(-c3csnn3)cc2)cc1	20µM*	3.5%	4.2%
COc1cc(OC)cc(C(=O)NCC(=O)OCC(=O)NC(C)(C)C)c1	2.4%	2.7%	-1.2%
N#CC(C#N)=CC1=C2OC(c3ccccc3)=CC(c3ccccc3)=C2CCC1	5.01µM*	0.8%	1.9%
O=C(Nc1ccc(Br)cc1)c1nn(C23CC4CC(CC(C4)C2)C3)cc1Br	25.1µM*	0.6%	0.5%
CCCCc1nc2c(c3c1C[C@H](C)OC3)CN(C(=O)NCCCC(=O)OCC)CC2	.	-0.6%[12.9 µM]	.
CCC1CN(C(=O)C2CCN(S(=O)(=O)c3c(C)noc3/C=C/c3ccccc3F)CC2)c2cc(Cl)ccc2O1 (stereo not given)	3.16µM*	.	-2.5%
COc1ccc(/C=C/C=N/NC(=O)COc2ccc(OC)cc2)cc1	0.1%	0.6%	-4.9%
O=C(NCc1ccccc1Cl)c1cc2c(s1)-c1ccc(Cl)cc1SC2	10µM*	.	-6.5%
Cc1cnn(C(=S)NCCc2ccccc2)c1	12.6µM*	-14.4%	15.8µM*
CCOc1cccc(C(=O)Nc2ccc(N3CCCC3)cc2)c1	.	-3.7%	.
COc1ccc(NCc2c(O)ccc3ccccc23)cc1	-15.6%	.	-2.3%
Cc1ccc2nc(NC(=O)c3ccc(S(=O)(=O)N4CCCc5ccccc54)cc3)sc2c1	6.31µM*!	3.6%	1.4%
COc1cccc(/C=N/NC(=O)CC2C(=O)NN=C2C)c1OC (stereo not given)	-0.1%	-1.8%	-10.2%
COc1ccccc1N/C(N)=N/c1nc(CSc2ccc(C)cc2)cc(=O)[nH]1	?	-5.0%	2.1%
Cc1ccc(-c2nnc(Nc3ccc(Br)cc3)c3ccccc23)cc1S(=O)(=O)NCC1CCCO1 (stereo not given)	?	.	-5.8%
COc1ccc(OC)c(/C=N/NC(=O)CC2C(=O)NN=C2C)c1 (stereo not given)	31.6µM*	1.9%	-27.6%
CCC1(CCSC(=N)N)C(=O)NC(=O)NC1=O	0.7%	.	4.0%
CCCCc1ccc(/C=C2/C(=O)ON=C2c2ccccc2)s1	-5.8%	1.3%	-14.7%
Cc1ccc(C)c(NC(=O)Cn2c(-c3nonc3N)nc3ccccc32)c1	3.2%	.	-1.4%
CCNC(=S)NNc1nncc2ccccc12	.	-16.7%	.
CCOc1ccc(-n2c(=O)cc(N3CCN(c4ccccc4)CC3)[nH]c2=O)cc1	2µM*	0.1%	1.7%
CCn1c(SCc2nc3scc(-c4ccccc4)c3c(=O)[nH]2)nnc1-c1cccs1	-26.2%	?	-4.3%
Cc1ccc(CN2C(=O)C3(c4ccccc42)N(c2ccc(C)c(Cl)c2)C(=O)CS3(=O)=O)cc1 (stereo not given)	1.26µM*	.	-4.0%
Cc1[nH]c2ccc(OCc3ccccc3)cc2c1CCN	.	-16.7%	.
Cc1ccc(C)c(CN2C(=O)C3(c4ccccc42)N(c2ccc(Cl)cc2)C(=O)CS3(=O)=O)c1 (stereo not given)	3.16µM*	.	-3.3%
SMILES	Cruzain noTriton	Giardia FBPA inh	Cruzain inh Det
CCN(CC)CCSc1nnc2c3ccccc3n(CCc3ccccc3)c2n1	.	-6.7%	.
CCc1nc(C)ccc1OCC(=O)O	1.1%	-5.2%	4.7%
CC(=O)c1ccc(Nc2c3ccccc3cc3occc23)cc1	.	-1.3%	.
CCc1ccc(CN(Cc2ccco2)C(=O)c2cc(-c3ccc(C)c(F)c3)on2)cc1	13.6%	.	2.5%
CSCC[C@@H](C(=O)O)N(C)C	2.5%	.	1.8%
c1ccc2oc(C3=NNC(=NC4CC4)SC3)cc2c1	15.8µM*	7.2%	-11.1%
c1ccc(Nc2cc(-c3ccoc3)ncn2)cc1	-9.7%	-21.2%	-1.0%
Cc1noc(C)c1-c1cc(NC2CCNCC2)ncn1	8.0%	-2.6%	3.9%
CCCN1C(=O)c2[nH]nc(-c3ccccc3O)c2C1c1ccc(OCc2ccccc2)c(OC)c1 (stereo not given)	?	.	-8.3%
COc1ccc(OC)c(S(=O)(=O)Nc2cc3c(C(C)=O)c(C)oc3c3ccccc23)c1	-7.8%	.	-5.7%
COc1cc(NC(=O)c2c(C)oc3ncnc(N4CCCCC4)c23)cc(OC)c1	13.9%	.	-1.1%
O=S(=O)(NC(=S)NC1CCCCC1)c1ccc(Cl)cc1	.	13.2%	.
CCn1c(=O)c2sccc2n(CC(=O)NCCC2=CCCCC2)c1=O	.	4.4%	.
CCOC(=O)c1c(C)[nH]c(C(=O)COC(=O)[C@H](C)NC(=O)c2ccccc2Cl)c1C	-0.8%	2.5%	-27.2%
O=C(Nc1ccc2nc(-c3ccc4nc[nH]c4c3)[nH]c2c1)c1cccs1	?	1.0%	12.6µM*
COc1ccc(-c2nc(-c3ccccc3)c(-c3cccs3)[nH]2)cc1OC	25.1%	-6.7%	-2.1%
Cc1ccc(NC(=O)N(Cc2ccc3c(c2)OCO3)Cc2cc3cc4c(cc3[nH]c2=O)OCCO4)cc1	31.6µM*	5.2%	2.2%
Cc1ccccc1C(c1c(C)n(C)n(-c2ccccc2)c1=O)c1c(C)n(C)n(-c2ccccc2)c1=O	3.9%	.	-0.2%
CCOc1ccc(C(c2c(O)cc(C)n(CCOC)c2=O)N2CCN(c3ccccc3)CC2)cc1 (stereo not given)	?	.	1.2%
CCOC(=O)c1c(NC(=O)C2=C(C)NC(=S)NC2c2ccc(F)cc2)sc(C)c1C (stereo not given)	15.8µM*	-1.3%	-6.1%
O=C(c1ccco1)N1CCN(c2nc3ccccc3n3nnnc23)CC1	-15.9%	5.6%	-2.3%
CSCC[C@@H]1NC(=O)C/C=C\[C@@H](C)COC(=O)[C@H](C)COC1=O	.	0.6%[12.9 µM]	.
CC1CCC(C(=O)O)([C@H](Br)C(=O)O)CC1 (stereo not given in full)	0.9%	.	3.2%
CCCCCCCCCCCCCCC1CO1 (stereo not given)	11.3%	.	4.2%
O=C(CN1C(=O)C2CC=CCC2C1=O)Nc1nnc(SCc2c(Cl)cccc2Cl)s1 (stereo not given)	15.8µM*	21.1%	1.5%
SMILES	Cruzain noTriton	Giardia FBPA inh	Cruzain inh Det
CC(C)CO/N=C1/[C@H]2O[C@@H]2[C@@H](O)[C@H]2[C@H]1CCn1c(=O)n(C)c(=O)n12	.	6.0%[12.9 µM]	.
CNC(=S)N/N=C/c1cn(CCOc2cccc(OC)c2)c2ccccc12	25.1µM*	1.4%	-26.6%
O=C1NC(=Nc2cccc(O)c2)S/C1=C\c1cccc([N+](=O)[O-])c1	.	13.4%	.
[O][C@H]1[C@@H](O)[C@@H](CO)O[C@@H](O[C@@H]2[C@@H]3OC[C@H]2O[C@H](O[C@@H]2[C@@H](O)[C@H](C[C@@H]4[C@@H]5OC[C@H]4O[CH][C@@H]5O)O[C@H](CO)[C@@H]2OS(=O)(=O)O)[C@@H]3OS(=O)(=O)O)[C@@H]1O	-0.6%	-0.1%	-0.7%
CC(=O)NC(CC(C)C)C(=O)NC(Cc1ccccc1)C(N)=O (stereo not given)	-0.9%	7.8%	3.5%
O=C(Nc1nnc(CSCc2ccc(F)cc2)s1)c1ccc([N+](=O)[O-])cc1	25.1µM*	0.2%	-4.5%
Cc1cc(C)n(-c2nc3ccccc3nc2Nc2cccc(C(F)(F)F)c2)n1	9.0%	.	-0.4%
COc1ccc(NC(=O)N2CCc3c([nH]c4ccc(OC)cc34)C2c2ccc(OC)cc2)cc1 (stereo not given)	?	.	-6.4%
N#CC1=C2SCN(Cc3ccccc3)CN2C(=O)CC1c1ccc2c(c1)OCO2 (stereo not given)	-24.3%	0.889µM*	-4.1%
Cc1ccc2c(c1)cc1c(=O)n(CC(=O)NC3CCCCC3)nc(C)n12	5.7%	.	-0.2%
Cc1ccc(CNC(=O)c2cc3c(s2)-c2ccc(Cl)cc2SC3)cc1	12.6µM*	.	-2.3%

Compound activity deposited in PubChem by National Center for Advancing Translational Sciences (NCATS).
